An excerpt weighted towards active compounds, which were near 3.1% of everything screened.
MBD2 inh: blocks human MBD2 binding to methylated DNA; Q9UBB5; TR-FRET, MBD2 binding to methylated oligonucleotide; inhibition, % at 4.4 µM; actives 0.31% (n = 370,000); AID 686964; in the data active = inhibition above about 13%
UHRF1 MBD2 ctr: human UHRF1 methylated DNA binding inhibitors; Q96T88; UHRF1 binding to methylated oligo, TR-FRET; inhibition, % at 4.4 µM; actives 0.75% (n = 370,000); AID 687016; in the data active = inhibition above about 21%;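 also: UHRF1 SRA domain binding a hemimethylated CpG hairpin DNA probe; 0% = median of test compound wells and 100% = reference inhibitor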
Rin1-Abl PPI inh: human Rin1-Abl interaction inhibition. P00519+Q13671. TR-FRET Rin1/Abl binding, biochemical. inhibition, % at 7.35 µM. actives 0.4% (n = 360,000); in the data active = inhibition above about 5%, passing the limit was not always enough
LEDGF integ inh: blocks HIV-1 LEDGF/p75-dependent DNA integration; AID 743269; actives 0.64% (n = 370,000); inhibition, % at 3.7 µM; TR-FRET IN-LEDGF/p75 DNA integration, Eu/Cy5;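 active = inhibition above the screen-wide mean plus 3 SD, cut at about 13% in these data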;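 also: signal is the Cy5 over europium emission ratio at 671 and 618 nm; 0% = plate median of compound wells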
proKLK7 act: proKLK7 (human) activation, primary screen; P49862; actives 0.9% (n = 370,000); activation, % at 7 µM; purified proKLK7, EDANS-DABCYL substrate fluorescence; 100% is mature enzyme control, 0% vehicle;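 active = activation above the mean of all tested compounds plus 3 SD, computed per campaign excluding outliers beyond control limits, cut at about 13% in these data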
Target sequence (P49862 whole entry, looked up): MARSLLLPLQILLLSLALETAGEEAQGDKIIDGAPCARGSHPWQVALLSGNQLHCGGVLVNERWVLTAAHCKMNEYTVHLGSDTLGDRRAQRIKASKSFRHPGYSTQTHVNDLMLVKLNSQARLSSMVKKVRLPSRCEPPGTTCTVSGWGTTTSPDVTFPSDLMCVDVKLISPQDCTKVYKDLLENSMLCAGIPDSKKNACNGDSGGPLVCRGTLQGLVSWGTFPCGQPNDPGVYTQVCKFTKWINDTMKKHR
Neddylation inh: cullin neddylation inhibition | P61081+Q13564 | AID 651699 | TR-FRET cullin neddylation, biochemical | calls only at 25 µM | actives 0.58% (n = 360,000); in the data active = inhibition above about 36%
An asterisk follows results filed as active; i = inactive; / = no result given; + = active, no number.

SMILES	MBD2 inh	UHRF1 MBD2 ctr	Rin1-Abl PPI inh	LEDGF integ inh	proKLK7 act	Neddylation inh
Cc1ccc(S(=O)(=O)NC(=O)Nc2ccc(F)c(F)c2)cc1	0	-3	2	-2	0	i
CC1(C(=O)Nc2ccc3c(c2)OCCO3)CSCC(=O)N1C1CC1 (stereo not drawn)	3	18	/	2	0	i
O=C(CCC(=O)Nc1ccc(F)cc1)N/N=C/c1ccc(O)cc1O	6	24*	-2	-8	-3	i
C=CCN1C(=O)/C(=C\c2ccc(Cl)cc2)N=C1SCC(=O)NCCC	-2	-2	2	0	1	i
Nc1nonc1N/N=C\c1ccccc1	2	-2	0	-7	0	i
O=C(c1sc2cccc(F)c2c1Cl)N1CCN(c2ncccn2)CC1	11	26*	0	-2	0	i
CCn1nc(C)cc1C(=O)N1CCCC(N(C)CCc2ccc(OC)c(OC)c2)C1 (stereo not drawn)	-2	3	1	-1	0	i
COc1ccc(-c2ccnc3nc(N4CCOCC4)nn23)cc1	-1	-5	-3	-1	44*	/
Cc1ccc(-c2cnc(C(O)c3ccc(Cl)c(Cl)c3)[nH]2)cc1 (stereo not drawn)	-1	-1	-1	2	-1	i
Cc1c(NC(=O)c2cc3c(s2)-c2ccccc2OC3)cccc1[N+](=O)[O-]	12	-4	-2	3	0	i
CC(=O)Nc1ccnn1C1CCN(C(=O)c2cccc(C)c2C)CC1	-5	-3	4	0	0	i
CCc1c(-c2ccc(OC)cc2)ncn1Cc1cccc(-c2ccccc2)c1	4	1	/	1	1	i
O=C(CSc1n[nH]c(=O)n1-c1ccc2c(c1)OCCO2)Nc1ccccc1	-2	27*	2	1	1	i
COc1cc(C(C)=O)ccc1OCc1cn(CC(=O)c2ccc(O)cc2)nn1	7	21*	-1	8	0	i
COc1ccccc1C(=O)NCCC(=O)N1CC=C(c2ccccc2)CC1	-1	3	4	2	0	i
S=C(Nc1ccc(Cl)cc1)NN1CCOCC1	10	30*	2	0	0	i
O=C(c1cccc(NS(=O)(=O)c2cccc(F)c2)c1)N1CCCC1	4	21*	-3	-4	0	i
Cc1cc(N2CCOCC2)nc2ccccc12	1	0	-2	-2	1	i
Cc1ccc(S(=O)(=O)N2CCCCC2)cc1NC(=O)COC(=O)c1cccn1C	3	40*	3	-5	0	i
C/C(=N\NC(=O)c1sccc1-n1cccc1)c1cccs1	2	41*	0	-7	0	i
O=C(CSc1nc(O)cc(=O)[nH]1)N1c2ccccc2CCc2ccccc21	2	0	1	1	0	i
O=c1[nH]c(SCc2nc3ccccc3c(=O)n2-c2ccccc2)nc2ccccc12	-7	35*	0	3	0	i
CC(=O)N(c1ccccc1)c1nc(/C=C/C(=O)Nc2c(C)cc(C)cc2C)cs1	-2	99*	-3	-2	0	i
CN(C)/C=C/C(=O)c1cnc(-c2cccc(Cl)c2)s1	1	0	0	4	-1	i
CCCCCCN1CCS(=O)(=O)N(Cc2ccc(F)cc2)C(C(=O)OC)C1 (stereo not drawn)	0	0	/	2	-1	/
SMILES	MBD2 inh	UHRF1 MBD2 ctr	Rin1-Abl PPI inh	LEDGF integ inh	proKLK7 act	Neddylation inh
Cc1nc2c(OCc3cccc(Cl)c3)cccn2c1N(C)Cc1cccs1	-6	-2	2	0	1	i
CC1=C(C(=O)N2CCOCC2)CC(CC(=O)NC2CCCCC2)C(=O)N1Cc1ccc(F)cc1 (stereo not drawn)	-3	0	3	0	0	i
O=C(Cc1ccc(S(=O)(=O)N2CCOCC2)s1)Nc1ccccc1Br	-5	29*	-2	3	-1	i
COc1cc(C(=O)C(=O)N2CCN(c3ccccc3)CC2)cc2ccccc12	-6	0	/	7	0	i
CC(C)NC(=O)OC[C@H]1O[C@H](C#Cc2ccc(C(C)(C)C)cc2)C=C[C@H]1O	5	0	/	-1	0	/
Cc1ccccc1-c1n[nH]c(=S)n1/N=C/C=C/c1ccco1	2	12	1	13	0	+
COc1ccc(/C=N/NC(=O)c2ccc(CN3C(=O)c4cccc5cccc3c45)cc2)cc1O	2	0	-3	-1	-15	/
CCCCCC(=O)N1CC2(CC(c3cccc(NC(=O)[C@@H]4CCC(=O)N4)c3)=NO2)C[C@@H]1C(N)=O (stereo partly drawn)	5	-3	3	2	-1	i
C(=C\c1cccc2ccccc12)/c1nnc(-c2cccs2)o1	1	2	0	4	-3	+
C[C@H](CO)N1C[C@H](C)[C@@H](CN(C)C(=O)c2cnccn2)Oc2cc(C#CCC3CCCC3)ccc2S1(=O)=O	9	23*	-1	0	0	i
CCOc1nc(C)cc(C)c1S(=O)(=O)c1ccc(Cl)cc1	7	25*	-1	1	1	i
O=C(Nc1nc(-c2ccc(Cl)s2)cs1)c1ccccc1	0	-2	1	2	0	i
CCCCNc1cccc2c1S(=O)(=O)N[C@H](C)CO2	9	22*	/	-2	0	/
Nc1nc2sc3c(c2cc1C(=O)NCC(=O)O)CCCC3	-6	-1	-8	-4	-1	i
O=C(NC1CCN(S(=O)(=O)c2ccc(Cl)cc2)CC1)c1cccnc1	10	31*	-1	0	0	i
CC(=O)Nc1ccc(S(=O)(=O)N2CCC(C(N)=O)(N3CCCCC3)CC2)cc1	0	-4	1	0	0	i
CCOC(=O)N1CCN(C2=C(NS(=O)(=O)c3ccc(C)cc3)C(=O)c3ccccc3C2=O)CC1	-17	-6	1	15*	1	i
Cc1ccc(N2CCN(S(=O)(=O)c3ccc4oc(=O)ccc4c3)CC2)c(C)c1	5	1	3	1	0	i

Compound activity (PubChem)
